Among all 53,000 sequences or so, about 3,700 (7%) were called active. Many of the other results were omitted from the sample, so actives are more common in it than they were. A number with no mark means an inactive call.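 Rule for the calls: active = gene knockdowns whose robust z-score for IL-1 alpha signal is at least 2 or at most -2, so actives lie on both sides; inactive = the rest.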
Test: Components of the Cytosolic LPS Sensing Pathway: Gene Identification via Genome-wide siRNA Screen;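 note: robust z of the log signal after scaling to non-targeting control siRNA wells of the plate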
Conditions: RAW264.7 macrophages, IL-1a HTRF, actives lie on both sides, screened at 100 nM (by protocol), cells primed 5 h with Pam3CSK4 first
Procedure, shortened: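 Knockdown: 100 nM siRNA, 48h, RAW264.7. Stimulation: Pam3CSK4 5 h, then LipidA via TransIT-TKO 24 h. Output: supernatant IL-1a HTRF, negative-control-normalized, log robust z-score; viability by CellTiter-Glo.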
GCUGGAUAUUUCUAAGUAUTT against A26c3 showed a z-score of 1.9. In the case of GGAUGUUCCAUUUCUAAGCTT against Zfp30, the z-score is reported as -3.76 (active). Work on GGCUUGUUAAUGAAUGCACTT against Ankrd9 yielded a z-score of -0.894. GGGCAAAUAGUCAAUGACCTT against Ces1e gave a z-score of 0.661. For GGGAUAUCAAAGCAAAAAUTT against Rab8a, the z-score was -0.578. Sequence “GCUUUGUGAUGGAUUACUATT against Ccl4” has a z-score of 1.85. In the case of GUACAUUUGCUGGAGCCUCTT against Hps6, the z-score is reported as 0.395. With GGAUCUUGAAGCCAAAUACTT against Ccdc127 the z-score was 2.56 (active). For GGUUGGUUUGGAGAAGGCATT against Krt35, the z-score was 2.91 (active). Work on GGAGCAAUUGAGAAAGAAGTT against Moap1 yielded a z-score of 0.508. For GGCUGAGGCUGUGAAGAAGTT against Igfbp5, the z-score was -0.659. With “GGUGACCUUACCUAAUGUATT against Mettl18” the z-score was 0.578. With GGGUUUAGAAAGAUGAAUGTT against Tbcel the z-score was -0.189. CGGUCUAAAUUUCCGGUCATT against Elane showed a z-score of -0.205. GGAUACAUUCCAGACAUACTT against Map3k2 showed a z-score of -0.0192. Sequence GGAUGGAAUGCAGAAACGATT against Pcp2 has a z-score of -0.061. For GGAAUCAAAGGUCAAGCCATT against Rnf181, the z-score was 2.17 (active). Sequence GCUGUCUCAAUCACCCUAATT against Olfr1427 has a z-score of -1.23. In the case of GGGCUUCUUCUGCUAUGACTT against Plppr2, the z-score is reported as -2.2 (active). In the case of GGCACUGUAGACAAACUCUTT against Stxbp1, the z-score is reported as -0.468. CCUAGAGUCUCAGGACUGUTT against Actrt3 gave a z-score of 0.682. With GGAAGUGGUGGAACUCCUGTT against Tmem215 the z-score was -2.65 (active). Work on GGUGGAGAUCAAACCAGAGTT against Rps15 yielded a z-score of 1.4. GGAAACACGUCUCCUCCAUTT against Krt87 showed a z-score of 1.26. In the case of CGUGCAAGCAGUGAUUUUGTT against Smpx, the z-score is reported as -1.33. GGGCAAAUUAUGCUGUCAUTT against Tomm20 showed a z-score of -1.7. In the case of CGGAAAUGUAAGUACUUUATT against Taf13, the z-score is reported as 2.25 (active). In the case of GCUAGAGGAUGGCUGAGCUTT against Poll, the z-score is reported as -0.581. In the case of GGAAAUAUCCAAGAAUCCCTT against Bbs4, the z-score is reported as -0.0724. In the case of CCAAUCCUCAACCUUGAAUTT against Ddx19a, the z-score is reported as 0.0508. With CUUUUACACCAUCAUGACGTT against Mrgpra5 the z-score was -2.06 (active). With GGAGAACAUAAAAAUGGUGTT against Stk39 the z-score was -0.0786. In the case of CCACCACCAUCUAAAUAUATT against Ckap2l, the z-score is reported as -1.62. With GGAGUUCUUCUUCAAUGAGTT against Kcnd3 the z-score was -1.3. In the case of GCGUGCUUAUGAACAUAGUTT against Spen, the z-score is reported as 2.02 (active). Sequence CCAAUUGAAACUCUUUUCCTT against Thada has a z-score of 0.562. Sequence GGGACAUGAGUAACUGAUGTT against Dhx8 has a z-score of -0.908. For GGUGGAUGAAGAGUAUAAGTT against Phka2, the z-score was 0.338. GCUCAUAAAACUCCAAAAGTT against Mob4 showed a z-score of -0.713. With GGUUCUGGAAAGUUCUCUGTT against Sorcs2 the z-score was -0.0101. Sequence CCUUAUCUCUACCAUCGGUTT against Hyal2 has a z-score of 0.0745. Work on GGCCCAACAAUACCUGCUGTT against Rgs17 yielded a z-score of -1.5. With GGAGAUUCAUCGCUACCUUTT against Ccna1 the z-score was 2.46 (active). With GGCAAUGGAGAGAGAGAUGTT against Patl1 the z-score was -2.36 (active). With GCCUUCUGAUAACCUACUATT against Mefv the z-score was -1.87. GAAAAAAUCUAUCUACCCUTT against Hoxb4 gave a z-score of -0.219. GGCACAGUUCCUCAGUAUGTT against Hspbap1 showed a z-score of 1.76. In the case of GGUGGUCCAGAAUUUUGCATT against Cotl1, the z-score is reported as 0.386. Work on GGAACAGGAGAAUGACAUCTT against D5Ertd579e yielded a z-score of -1.25. For CGGACUCUGUGUUCUUAGATT against Alg3, the z-score was 2.68 (active). In the case of GGUGACACUCAAGGUGUCATT against Ldlrap1, the z-score is reported as 2.23 (active). GGAGAUUUUCAAGAGACUCTT against 0610010F05Rik showed a z-score of 1.94. With GCAAAACCUAACUAUGUUUTT against Mterf3 the z-score was -0.879. Work on GGACAGAAUACGUGAGGAGTT against Septin5 yielded a z-score of -0.427. CGUGGAAAUGUCUUAAAUCTT against Folh1 gave a z-score of 0.412. Work on CCUACUAACAACAAGAGCATT against Pcdhga5 yielded a z-score of 0.021. For GCGAAUCUCCUCCUAGUGATT against Arhgap28, the z-score was -0.0218. For GGACAGAUUUUCACCAUUCTT against Slc1a4, the z-score was -0.593. With GGAUCAAAUCAAGAAGAUGTT against Chmp5 the z-score was 0.627. With CCUGUGUUUCAGUUUGGUATT against Clptm1l the z-score was 0.549. GCACACGUCCUAUAAAAAUTT against Rad54b gave a z-score of 0.532. For GGAUGGUCGAAACAAUAACTT against Stk32b, the z-score was 2.16 (active). For CGACCAGAGUUAUCUGAAUTT against Ctf2, the z-score was 2.2 (active). Sequence GGGCCAAGAGCUUCUUUGATT against Ahr has a z-score of -1.46. For UGCCACUGCCAAAAAAUAATT against Tex18, the z-score was -0.838. In the case of GCAAAGGAUCCAAUUUUAGTT against Rnf227, the z-score is reported as 1.28. In the case of CGCAGCGACCAGCUUUCAATT against Srebf2, the z-score is reported as 0.789. Work on GGUGUACGAUCUGACCAAGTT against Cyb5a yielded a z-score of 0.0756. GGUGCCUUUCUGCUUUUGATT against Spink12 gave a z-score of 1.87.
